Here are results for 69 compounds from ChEMBL document CHEMBL4513216, “Probing the Open Global Health Chemical Diversity Library for Multistage-Active Starting Points for Next-Generation Antimalarials” (ACS Infect Dis, 2020).

Molecules are shown by their SMILES. Hit rate of the full screen: of about 69,000 compounds, about 8,600 (12%) showed an effect of 50% or more. Many of the other results were omitted from the sample, so strong results are more common in it than they were.

The test concerns Plasmodium berghei. Kind of test: Screen against P. berghei liver stage (PbLuc), transformed with Luciferase, at 10uM. Format: functional, HepG2. The note with it: tested at 10 uM.
In the case of `Cc1ccc(OCC(O)COC2CCOCC2)c(Cl)c1` (centres undefined), the INHIBITION is reported as 71.3%.
As to `COc1ccc(C2(NC(=O)c3ccc(=O)n(C)n3)CCCC2)cc1`, the INHIBITION came to 17.7%.
On to `CN(CC(C)(C)C)c1ccc(C(=O)NCCCc2ccccn2)cn1`, for which the INHIBITION is on record as -20.6%.
As for `c1cc(CN2CCCC2)cc(-n2ccnc2-c2ccncc2)c1`, the INHIBITION was 22.7%.
With `Cc1cccnc1NC(=O)c1ccc(F)c(S(=O)(=O)N2CCC2)c1` the figure was 13.3%; with `c1ccc(OC2CCCC2)c(CNC2CCc3ncnn3C2)c1` (centres undefined), 62.8%.
With `Cc1ccccc1C(=O)N1CCC2(CCC(C(=O)NCC3CC3)O2)CC1` (centres undefined) the figure was -3.58%; with `Cc1cc(C)n(CC2CCCN2C(=O)c2ccc3[nH]c(=O)[nH]c3c2)n1` (centres undefined), 16.3%; with `Cc1cnc(CC2COCCN(C(=O)CN3CCCCC3)C2)cn1` (centres undefined), 30.4%.
With `CC1(C)CC(n2cc3nc(N4CCOCC4)[nH]cc-3c2=O)CC(C)(C)N1` the figure was 60.1%.
As to `Cc1cc(C(=O)NCc2cccs2)nc(N2CCCC2)n1`, the INHIBITION was determined as -2.28%.
For `CN(CCc1ccccc1)Cc1cc(C(=O)N2CCSCC2)no1` the value was 40.5%; for `CN(C)CCn1c([C@@H]2CCCO2)cc2cccnc21`, 26.8%; for `CCCC1CCCN(Cc2csc(-c3ncccn3)n2)CC1` (centres undefined), 91.7%.
As to `O=C(Cc1cccs1)NC1CCN(c2cccc(F)c2)CC1`, the INHIBITION is recorded as 4.71%.
For `Cc1csc(C2CCCCN2C(=O)c2cn[nH]c2C)n1` (centres undefined) the value was 11.6%.
With `CC(O)(CCc1ccccc1)CNC(=O)c1ccsc1` (centres undefined) the figure was 50.2%; with `CCN1CCOC(CNCc2c(Cl)nc3ccccn23)C1` (centres undefined), -13.6%; with `CCc1cnc(C)nc1NC1CC(=O)N(CC2CCCCC2)C1` (centres undefined), -20.8%.
Regarding `COc1ncccc1NC(=O)N(Cc1ccco1)C1CC1`, the INHIBITION is -18%.
With `COCc1nc(C(=O)NS(=O)(=O)c2cc(Br)ccc2C)cs1` the figure was 8.55%; with `Cn1ccc(C(=O)N2CCOC(c3ccccn3)C2)cc1=O` (centres undefined), -5.71%; with `Cc1cc(CN2CCC(N(C)Cc3noc(C4CC4)n3)C2)no1` (centres undefined), 33.3%.
With `CCC[C@@H]1CN(C(=O)c2cc3ccccc3s2)C[C@H]1NS(C)(=O)=O` the figure was 20.1%; with `Cc1csc(N2CCCN(C(=O)c3ccoc3C)CC2)n1`, 15.3%; with `Cn1c(NCC(O)c2ccccc2F)c(C#N)c(=O)n(C)c1=O` (centres undefined), -5.25%.
In the case of `CC(NCCn1cccn1)c1ccccc1F` (centres undefined), the INHIBITION is 27.9%.
With `CC(=O)NC1CCN(c2nc(N(C)C)nc3c2CCN(C(C)=O)C3)CC1` the figure was 58.9%; with `CCCc1cncnc1N1CCC(NCc2ccncc2)CC1`, 49.1%; with `CC(=O)N1CCCc2ccc(S(=O)(=O)N3CCCCC3C)cc21` (centres undefined), 54.4%.
`CCOCC1CC2(CCN(C(=O)c3ccccn3)CC2)CO1` (centres undefined): the INHIBITION is 32.4%.
For `Cc1nc(C)n(CC2CCCCN2c2ncnc3ccsc23)n1` (centres undefined) the value was 27.8%; for `Cn1nc(N2CCCC(C(=O)Nc3nc4ccccc4[nH]3)C2)ccc1=O` (centres undefined), 51%.
With `CN(Cc1ccccc1NCc1cscn1)C(=O)c1cccs1` the figure was 20.6%.
Consider `CC(C)NC(=O)C1CN(Cc2ccc(F)cc2)CC12CCOCC2` (centres undefined), for which the INHIBITION turned out to be -15.7%.
On to `Cn1cccc1C(=O)N1CC[C@H]2[C@H]1CCN2CC1CCOCC1`, for which the INHIBITION is 27.5%.
For `Cc1cc(C(=O)N2CCN(c3nc4c(C)cccc4s3)CC2)no1` the value was 24.7%; for `O=C(c1ccccc1F)N1CCN(c2ccc(-n3cccc3)nn2)CC1`, 55.9%; for `Cc1cccc(N2CCN(CCC(=O)NCc3ccc(C)s3)CC2)c1`, 71.2%.
Consider `CC(C)N1CC(C(=O)NCc2ccc(S(=O)(=O)N(C)C)cc2)CC1=O` (centres undefined), for which the INHIBITION is recorded as 6%.
`Cc1ncsc1COC(=O)c1cccc2c1OCCO2`: the INHIBITION was 77.9%.
Turning to `O=C(C1CC=CC1)N1C[C@@H]2CN(Cc3ccsc3)CCO[C@@H]2C1`, the INHIBITION worked out at 53.2%.
For `O=C(NCCN1CCOCC1)c1cc(COc2ccccc2F)[nH]n1` the value was 63.7%; for `C[C@@H]1CN(C2CCN(c3ccccc3F)CC2)C[C@]1(C)O`, 47.9%.
With `Cc1ccn(-c2ccccc2NCc2cccnc2C)n1` the figure was -11.8%; with `Cc1ccc2c(n1)N(C)CCN(Cc1ccco1)C2`, 3.88%.
Regarding `c1cnc(N2CCCC3(CCN(CC4CCOC4)CC3)C2)nc1` (centres undefined), the INHIBITION worked out at -19.1%.
On to `Cc1cc(C)nc(N2CCC(C(=O)Nc3n[nH]c(CC(C)C)n3)CC2)n1`, for which the INHIBITION is recorded as 4.93%.
For `Cc1ccc(CN2CCC3(CC2)C(=O)N(CC(C)C)CCN3C)o1` the value was 39.5%; for `CCc1ccc(NC(=O)C(C)Nc2cccc3c2OCCO3)cc1` (centres undefined), 21.3%.
For `Cc1ccc(C(=O)N2[C@@H]3CC[C@H]2CC(=O)N(C)C3)c(=O)[nH]1` the value was -1.85%; for `O=C(O)Cn1nc(-c2ccccc2F)ccc1=O`, 26.4%; for `Cn1cc(C(=O)N2CCC(c3ncc[nH]3)CC2)cn1`, 14%.
On to `N#Cc1ccc(CN2CCN(Cc3ccncc3Cl)CC2=O)cc1`, for which the INHIBITION is listed as 25.7%.
As for `Cc1ncc(C)c(N2CCCC(CO)(Cc3cccc(Cl)c3)C2)n1` (centres undefined), the INHIBITION came to 86.8%.
With `O=C(CCC1CCCC1)N1CCC(c2ncc3c(n2)CCNC3)CC1` the figure was 73.4%; with `COCCO[C@H]1CCN(c2cc(OC)ncn2)[C@H]1Cc1cccnc1`, 82.8%; with `CCc1nc2n(n1)CCCC2NC(=O)Nc1cc(OC)ccc1C` (centres undefined), 13.5%.
For the compound `CCc1cccc(CC(=O)NC2CCN(C(=O)NC(C)(C)C)CC2)c1`, the INHIBITION is recorded as 12.6%.
With `CC1=C(C(=O)N2CCCC(Cn3cc(CO)nn3)C2)OCCO1` (centres undefined) the figure was 13%.
With `CCc1nnc2n1CCN(C(=O)c1cc(Cl)c[nH]1)C2`, the INHIBITION was determined as 24.39%.
Take `Cn1cnc2c1CCN(CCS(=O)(=O)c1ccccc1)C2`: the INHIBITION is 24.4%.
With `CCS(=O)(=O)N1CCC2(CC1)CN(Cc1ccccn1)C(=O)CO2` the figure was 35.8%; with `CC(C(=O)N1CCCC1)N1CCN(c2ncc(Cl)cn2)CC1` (centres undefined), 13.8%; with `Cc1cnn(CC2CN(C=C3NN=C(c4occc4C)O3)CCO2)c1` (centres undefined), 13.3%.
For the compound `CC(C)(O)CN1CCN(C(=O)c2ccc3c(c2)COC3)CC1`, the INHIBITION is recorded as -1.14%.
Regarding `CCc1nc(CN2CCOC(Cn3cncn3)C2)no1` (centres undefined), the INHIBITION was -7.31%.
Turning to `Cc1ccc(NS(=O)(=O)C=c2[nH]c(=O)n3cccc3c2=O)cc1`, the INHIBITION is reported as -53.7%.
With `Cn1ccc(C(=O)N2CCCC2c2cc(CCO)[nH]n2)n1` (centres undefined) the figure was 28.69%.
